Screening data from PubChem BioAssay.
Cruzain Triton = cruzain (T. cruzi) inhibition with detergent. purified cruzain, Z-FR-AMC fluorescence, 0.01% Triton. AID 1478. Potency, µM, for the others: max response, negative = inhibition, actives largely listed as inhibitors. 200,000 tested, 0.43% active;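 note: plate controls were neutral wells for no effect and buffer without enzyme for full effect; nearly all actives have a fitted effect of over 40% in size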
Target sequence (P25779 123-467 limits assumed): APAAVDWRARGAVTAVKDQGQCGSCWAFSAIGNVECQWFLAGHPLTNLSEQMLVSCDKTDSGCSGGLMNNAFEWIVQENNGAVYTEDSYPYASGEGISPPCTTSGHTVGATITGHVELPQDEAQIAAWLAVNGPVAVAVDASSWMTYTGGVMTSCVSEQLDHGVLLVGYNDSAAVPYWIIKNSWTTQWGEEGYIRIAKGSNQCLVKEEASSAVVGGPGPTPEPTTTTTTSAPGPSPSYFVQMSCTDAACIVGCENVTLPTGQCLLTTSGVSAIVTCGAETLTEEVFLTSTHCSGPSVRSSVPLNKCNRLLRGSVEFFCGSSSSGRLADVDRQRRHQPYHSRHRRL
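Detergent-containing run (0.01% Triton X-100) in acetate buffer pH 5.5 with 5 mM DTT: enzyme at 1.5 nM final, 15 min compound preincubation at room temperature, then 2 uM Z-FR-AMC substrate. Activity taken as 60 s fluorescence increase at 360/450 nm.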
Cruzain noTriton = blocks cruzain activity in detergent-free assay | P25779 | purified cruzain, Z-FR-AMC fluorescence, no detergent | Potency, µM, inactives show max response, negative = inhibition, usual class: inhibitors | 200,000 tested, 2.3% active | AID 1476;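 note: plate controls were enzyme without inhibitor for no effect and buffer without enzyme for full effect; nearly all actives have a fitted effect of over 40% in size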
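Purified cruzain at 1.5 nM, pre-incubated 15 min with compound at room temperature in 100 mM sodium acetate pH 5.5, 5 mM DTT, 0.00005% Triton X-100. Reaction started with 2 uM Z-FR-AMC; AMC fluorescence increase over 60 s gives rate.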
* = called active by the depositor; u = inconclusive. Compounds with a hit are over-represented: about 2.5% of the library has one in this group of screens. Calls come from the whole dose curve; as a rule, active = well fitted curve in the direction sought with a large enough effect; inconclusive = small, poorly fitted or top-dose-only effect, or another doubt; inactive = no such curve, though single readings can be large; an effect the other way counts as inactive or inconclusive. Potency is the fitted concentration of half-maximal effect.

SMILES	Cruzain Triton	Cruzain noTriton
NC(=O)C1CCN(C(=O)c2ccc3c(c2)N(Cc2cccc(Cl)c2)C(=O)c2ccccc2S3(=O)=O)CC1	-3.6%	u
COC(=O)c1c(NC(=O)CSc2nnnn2-c2ccccc2)sc2c1CCC(C)C2 (configuration not stated)	-1.2%	20µM*
Cc1nc(NC(=O)/C=C/c2ccccc2)sc1C(=O)Nc1ccc(Cl)cc1	5.8%	1.1%
CN1CCN(c2ccccc2NC(=O)c2ccc(-c3ccc(Cl)cc3Cl)o2)CC1	-19.7%	0.6%
C/C(=N\NC(N)=S)c1ccc(Cl)s1	0.562µM*	0.251µM*
Cc1ccc(CCCC(=O)O)cc1C	-0.8%	-1.1%
CC(C)C(c1nnnn1C1CCCCC1)N1CCc2ccccc21 (configuration not stated)	-1.2%	12.8%
Cc1ccccc1CN1c2ccccc2-c2nc(SCC(=O)c3ccc(Cl)cc3)ncc2S1(=O)=O	1.1%	-14.8%
CC(C)CC(=O)C[C@H](O)C(Cl)(Cl)Cl	4.8%	3.7%
Cc1ccccc1C(=O)NC(CC(C)C)C(=O)OCc1cc(=O)n2cc(Br)ccc2n1 (configuration not stated)	14.1µM*	15.8µM*
COc1ccc(OC)c(C2c3c(-c4ccc(Br)cc4)n[nH]c3C(=O)N2c2ccc(Cl)cc2)c1 (configuration not stated)	-1.9%	15.8µM*
COc1cccc(-c2cc3nc(-c4ccccc4)cc(N4CCC5(CC4)OCCO5)n3n2)c1	28.2µM*	-14.4%
CC(=O)Nc1nc(-c2ccc(Br)s2)cs1	2.7%	12.6µM*
N#Cc1c(NCCN)nc(NCc2ccccc2)c2c1CCN(Cc1ccccc1)C2	-1.3%	7.94µM*
CCC1=Nc2cc(C(=O)NC3CCCC3)ccc2Sc2ccc(Cl)cc21	-3.5%	7.94µM*
Cc1ccc(CNC(=O)c2ccc(Cn3c(=O)c4ccccc4n(CC(=O)Nc4ccc(C)cc4C)c3=O)cc2)cc1	-0.1%	u
CN(Cc1cc(Br)cc(Br)c1O)Cc1c(O)ccc2ccccc12	-3.3%	-2.7%
O=C(Nc1ccc(-c2nc3ccccc3s2)c(O)c1)c1ccc(Br)cc1	-0.2%	1.0%
CNc1ccnc(-c2ccccc2C)n1	-3.5%	1.0%
Cc1ccc(NC(=O)Nc2nc(-c3ccc(C)s3)cs2)cc1	3.7%	25.1µM*
O=[As](O)(O)c1ccc2nc3cc([As](=O)(O)O)ccc3nc2c1	-2.7%	5.5%
CCN(CC)c1ccc(C(=O)NCc2nc3cccnc3n2Cc2ccc(C)cc2)cc1	-7.1%	-16.1%
CNC/C(Cl)=N/S(=O)(=O)c1ccc(C)cc1	6.0%	-2.3%
N#C/C(=C\c1ccc(-c2ccc(Cl)c(C(=O)O)c2)o1)c1nc2ccccc2[nH]1	-2.5%	-5.3%
O=S(=O)(c1cccc(Cl)c1)n1c(/C=C/c2ccccc2Cl)nc2ccccc21	-9.7%	7.94µM*
SMILES	Cruzain Triton	Cruzain noTriton
N=C(N)SCc1cc(Cl)cc(Cl)c1O	2.6%	-1.1%
CC(=O)c1ccc(NC(=O)CN2C(=O)/C(=C/C(C)=C/c3ccccc3)SC2=S)cc1	-5.0%	10µM*
COc1ccc(C(=O)N2CCC3(CC2)CN(c2ccccn2)C3)cc1	-6.3%	-10.5%
O=S(=O)(c1ccccc1)N1CCN(c2nc3ccccc3s2)CC1	4.3%	-3.9%
COc1ccc(CCNC(=O)CSc2nnc(-c3ccc(F)cc3)c3ccccc23)cc1OC	-3.8%	u
COc1ccc(/C=C/C(=O)NCc2cn(C)nc2C)cc1COc1ccc(Cl)cc1Br	14.1µM*	-2.8%
CN(C)c1ccc(NC(=O)CSc2nc3ccccc3c(=O)n2C2CCCCC2)cc1	-0.6%	12.6µM*
O=C(Nc1nnc(COc2ccc(Cl)cc2)s1)c1ccc([N+](=O)[O-])cc1	4.4%	-9.3%
O=C(CNC(=O)c1ccccc1F)OCc1cc(=O)n2nc(C3CCCCC3)sc2n1	-9.0%	-6.3%
Cc1cc(C)cc(OCC(=O)Nc2ccc(-c3nc4ccccc4o3)cc2)c1	-1.6%	1.2%
CC(=O)[C@]1(O)CC[C@@H]2[C@H]3C[C@@H](C)C4=CC(=O)CC[C@@]4(C)C3[C@@H](O)C[C@]21C (some centres not stated)	-1.6%	-4.1%
C=CC(=O)OCC	1.5%	-1.2%
CCOc1ccccc1-n1c(SCC(=O)Nc2ccc(CC)cc2)nc2n[nH]c(C)c2c1=N	0.9%	6.31µM*
Cc1nnc(SCC(=O)Nc2nc(-c3ccccc3)cs2)n1N	4.2%	-19.5%
O=C(CSc1ccc2nc(-c3ccccc3)cn2n1)Nc1cccc(F)c1	-5.3%	16.5%
CC(OC(=O)CNC(=O)c1ccccc1F)C(=O)Nc1nc(-c2ccccc2)cs1 (configuration not stated)	7.94µM*	7.94µM*
O=C(Nc1ccccc1)/C(=C\c1ccncc1)NC(=O)c1ccccc1	-0.9%	-2.5%
O=C(Nc1cc(Cl)cc(Cl)c1)c1cc(S(=O)(=O)N2CCc3ccccc3C2)ccc1F	1.3%	15.8µM*
COc1ccc2nc(NC(=O)C3CCCN(S(=O)(=O)c4cccs4)C3)sc2c1 (configuration not stated)	-2.0%	25.1µM*
COc1cccc(-c2cc(C(=O)Nc3ccc(F)cc3)[nH]n2)c1	-0.7%	u
C=CCn1c(=NC(=O)c2sc3ccccc3c2Cl)sc2cc(S(N)(=O)=O)ccc21	-25.9%	20µM*
COc1ccc(Cn2nnnc2C(c2cccs2)N2CCN(c3ccccc3)CC2)cc1 (configuration not stated)	0.1%	8.8%
Cn1c(SCc2ccc(F)cc2)nc2ccc(C(=O)NCc3ccccc3)cc21	-3.1%	-5.5%
NC(=S)SCCC(=O)O	0.4%	6.5%
O=C(Nc1ccc(Cl)c(C(F)(F)F)c1)C(Cc1ccccc1)NS(=O)(=O)c1ccc(Br)s1 (configuration not stated)	-0.3%	3.98µM*
SMILES	Cruzain Triton	Cruzain noTriton
Cc1cc(C)cc(NC(=O)c2cccc(N3CCCS3(=O)=O)c2)c1	-0.6%	7.6%
O[C@@H](c1cc(-c2ccc(Cl)cc2)nc2ccccc12)C1CCCCN1 (some centres not stated)	3.1%	-8.5%
CC1=C(C(=O)Nc2ccc(Cl)cc2)C(c2ccccc2)n2ncc(C(=O)Nc3ccccc3)c2N1 (configuration not stated)	-10.1%	u
CC(/C=C1\SC(=S)N(NC(=O)c2ccccc2C)C1=O)=C\c1ccccc1	-5.7%	u
COc1ccc(NC(=O)CSc2nc3ccccc3c3nc4ccccc4n23)cc1	-1.5%	-22.8%
c1c2c(cc3sc(N4CCOCC4)nc13)OCO2	2.5%	-19.8%
O=C(CSc1nc2ccccc2[nH]1)Nc1ccccc1F	-9.4%	-26.7%
C[C@H]1[C@H](C)CC[C@]2(C(=O)O)CC[C@]3(C)C(=CCC4[C@@]5(C)C[C@@H](O)[C@H](O)[C@@](C)(CO)[C@@H]5CC[C@]43C)[C@H]12 (some centres not stated)	3.6%	u
COc1cc2c(cc1NC(=S)Nc1cccc(C(F)(F)F)c1)oc1ccccc12	-7.5%	15.8µM*
COc1cccc(/C=N/NC(=O)c2nc(-c3ccccc3)cc(-c3ccccc3)n2)c1O	-0.9%	12.6µM*
COc1ccc(-c2noc(CSc3nc4sc(C)c(C)c4c(=O)n3-c3ccccc3)n2)cc1OC	0.0%	-17.6%
O=C(NC(=S)Nc1cccc([N+](=O)[O-])c1)c1ccco1	-1.0%	-1.2%
